Activity calls are given as the source filed them.
Legend:
[1] = system: Plasmodium falciparum Sir2 (PF13_0152, Sir2A); experiment: pfSir2 binders on small-molecule microarrays, primary screen, biochemical, small-molecule microarray, 635 nm fluorescence (AID 1098); conditions: small-molecule microarray binding, fluorescence 635 nm; higher = more signal;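 further: score merges spot fluorescence intensity with its signal-to-noise ratio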
[2] = small-molecule microarray binders of probe aDKK1, primary screen, biochemical, biotinylated probe, 635/667 nm fluorescence (AID 1099); conditions: higher = more signal;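 further: score merges 667nm spot fluorescence with signal to noise across triplicate slides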
[3] = small-molecule microarray binders of probe aCHRDL2, primary screen, biochemical, biotinylated probe, 635/667 nm fluorescence (AID 1100); conditions: higher = more signal
[4] = splicing luciferase reporter signal modulators, primary screen, spliceosome inhibition project, cell-based, HEK293, splice +/- reporter (AID 1101); conditions: luminescence, 24 h, higher = more signal, called active from +8 up or from −8 down;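 further: HEK293 cells carrying a splicing-competent luciferase reporter gene; test concentration not given here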
[5] = biological target: Fibroblast growth factor 10 (Homo sapiens) (UniProt O15520); experiment: FGF10 binders on small-molecule microarrays, primary screen, biochemical, small-molecule microarray, 635 nm fluorescence (AID 1102); conditions: FGF10 binding, fluorescence 635 nm, higher = more signal
Fibroblast growth factor 10 (Homo sapiens), sequence (O15520 whole entry, looked up): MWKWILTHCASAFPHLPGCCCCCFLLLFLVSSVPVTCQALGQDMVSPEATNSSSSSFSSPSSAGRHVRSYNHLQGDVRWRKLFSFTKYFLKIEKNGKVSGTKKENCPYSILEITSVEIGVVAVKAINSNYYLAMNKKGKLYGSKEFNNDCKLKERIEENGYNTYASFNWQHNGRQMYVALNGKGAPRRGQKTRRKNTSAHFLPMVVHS

[6] = system: glycogen synthase kinase-3 (GSK3A per assay name; protocol says GSK3B); experiment: GSK3 binders on small-molecule microarrays, primary screen, biochemical, small-molecule microarray, 635 nm fluorescence, GSK3A (AID 1103); conditions: small-molecule microarray binding, fluorescence 635 nm; higher = more signal; further: the record names both GSK3A and GSK3B
[7] = biological target: Epidermal growth factor receptor (Homo sapiens) (UniProt P00533); experiment: EGFR binders on small-molecule microarrays, primary screen, biochemical, small-molecule microarray, 635 nm fluorescence (AID 1104); conditions: EGFR binding, higher = more signal;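 further: score merges 667 nm emission intensity with spot signal to noise over triplicate slides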
Epidermal growth factor receptor (Homo sapiens), sequence (P00533 whole entry, looked up): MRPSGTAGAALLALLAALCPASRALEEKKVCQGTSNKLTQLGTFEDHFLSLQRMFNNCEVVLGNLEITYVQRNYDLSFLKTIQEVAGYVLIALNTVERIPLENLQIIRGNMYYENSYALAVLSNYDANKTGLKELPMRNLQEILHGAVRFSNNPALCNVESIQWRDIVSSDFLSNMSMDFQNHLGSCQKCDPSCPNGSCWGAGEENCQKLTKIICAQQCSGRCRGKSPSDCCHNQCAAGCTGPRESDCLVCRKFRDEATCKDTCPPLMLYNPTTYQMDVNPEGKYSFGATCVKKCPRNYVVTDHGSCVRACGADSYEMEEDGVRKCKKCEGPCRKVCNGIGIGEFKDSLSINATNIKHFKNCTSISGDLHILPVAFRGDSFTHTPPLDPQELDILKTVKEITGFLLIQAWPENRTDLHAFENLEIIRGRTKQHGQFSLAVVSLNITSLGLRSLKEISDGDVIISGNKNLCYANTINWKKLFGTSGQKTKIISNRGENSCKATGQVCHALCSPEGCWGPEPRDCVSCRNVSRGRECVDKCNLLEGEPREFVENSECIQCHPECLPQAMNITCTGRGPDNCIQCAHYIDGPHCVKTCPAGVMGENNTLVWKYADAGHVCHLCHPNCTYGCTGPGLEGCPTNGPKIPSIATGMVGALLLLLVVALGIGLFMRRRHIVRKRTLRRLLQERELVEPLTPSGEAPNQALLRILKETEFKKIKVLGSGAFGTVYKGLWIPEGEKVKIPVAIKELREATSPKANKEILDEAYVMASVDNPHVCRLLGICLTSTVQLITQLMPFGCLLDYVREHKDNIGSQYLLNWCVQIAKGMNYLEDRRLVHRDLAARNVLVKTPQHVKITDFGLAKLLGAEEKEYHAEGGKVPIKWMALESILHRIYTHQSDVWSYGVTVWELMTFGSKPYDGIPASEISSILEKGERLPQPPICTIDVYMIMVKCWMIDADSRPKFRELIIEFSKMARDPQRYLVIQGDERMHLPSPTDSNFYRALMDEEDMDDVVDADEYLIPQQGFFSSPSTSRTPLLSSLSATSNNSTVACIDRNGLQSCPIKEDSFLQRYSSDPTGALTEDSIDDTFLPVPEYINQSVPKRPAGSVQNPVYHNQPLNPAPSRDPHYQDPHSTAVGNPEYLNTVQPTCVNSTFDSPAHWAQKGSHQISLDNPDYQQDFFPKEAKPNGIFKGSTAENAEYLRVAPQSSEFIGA

[8] = biological target: Follistatin-related protein 3 (Homo sapiens) (UniProt O95633); experiment: FSTL3 binders on small-molecule microarrays, primary screen, biochemical, small-molecule microarray, 635 nm fluorescence (AID 1105); conditions: FSTL3 binding, higher = more signal;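 further: score merges emission near 667 nm and signal to noise per printed spot across three slides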
Follistatin-related protein 3 (Homo sapiens), sequence (O95633 whole entry, looked up): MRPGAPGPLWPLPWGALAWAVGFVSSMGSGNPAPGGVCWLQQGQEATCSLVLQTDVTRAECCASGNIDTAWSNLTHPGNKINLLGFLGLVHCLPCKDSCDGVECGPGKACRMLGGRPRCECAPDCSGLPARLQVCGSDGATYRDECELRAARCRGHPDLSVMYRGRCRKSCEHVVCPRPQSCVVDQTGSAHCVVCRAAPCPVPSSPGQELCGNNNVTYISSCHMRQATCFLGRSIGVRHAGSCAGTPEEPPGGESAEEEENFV

[9] = biological target: Dickkopf-related protein 1 (Homo sapiens) (UniProt O94907); experiment: DKK1 binders on small-molecule microarrays, primary screen, biochemical, small-molecule microarray, 635 nm fluorescence scan (AID 1106); conditions: DKK1 binding, higher = more signal;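 further: score merges emission near 667 nm with signal to noise over three replicate slides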
Dickkopf-related protein 1 (Homo sapiens), sequence (O94907 whole entry, looked up): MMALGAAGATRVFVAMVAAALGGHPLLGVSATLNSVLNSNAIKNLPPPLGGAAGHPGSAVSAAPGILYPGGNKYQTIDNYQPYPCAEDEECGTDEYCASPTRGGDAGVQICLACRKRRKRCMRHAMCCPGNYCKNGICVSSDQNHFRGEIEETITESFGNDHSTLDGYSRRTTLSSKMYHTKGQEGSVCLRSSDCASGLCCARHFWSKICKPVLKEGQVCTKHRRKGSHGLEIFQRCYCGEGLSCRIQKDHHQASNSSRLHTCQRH

[10] = system: Inhibin beta A chain (activin A); experiment: INHBA (activin A) binders on microarrays, primary screen, biochemical, small-molecule microarray, 635 nm fluorescence scan (AID 1107); conditions: small-molecule microarray binding, higher = more signal;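 further: mouse activin A protein probed at 4.33 µg/mL on printed slides; score merges bound-protein fluorescence near 667 nm with spot signal-to-noise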
[11] = system: Human papillomavirus type 1a protein E7 (residues 44-93); experiment: HPV1a E7 fragment binders on microarrays, primary screen, biochemical, small-molecule microarray, residues 44-93, 635 nm fluorescence (AID 1108); conditions: small-molecule microarray binding, fluorescence 635 nm; higher = more signal;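 further: E7 fragment applied at 1 µg/mL in TBST for 1 h at 4 C; score combines spot fluorescence with its signal to noise ratio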
[12] = modulators of HCV replicon luciferase signal, primary screen, HCV replication inhibitor project, Huh7 cells, luciferase reporter (AID 1109); conditions: 48 h, higher = more signal;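 further: huh7 hepatoma cells harbouring a luciferase neomycin HCV replicon reporter; luciferase luminescence as measure of HCV replicon replication; test concentration not given here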
[13] = biological target: Left-right determination factor 2 (Homo sapiens) (UniProt O00292); experiment: LEFTY2 binders on small-molecule microarrays, primary screen, biochemical, small-molecule microarray, 635 nm fluorescence scan (AID 1110); conditions: LEFTY2 binding, higher = more signal
Left-right determination factor 2 (Homo sapiens), sequence (O00292 whole entry, looked up): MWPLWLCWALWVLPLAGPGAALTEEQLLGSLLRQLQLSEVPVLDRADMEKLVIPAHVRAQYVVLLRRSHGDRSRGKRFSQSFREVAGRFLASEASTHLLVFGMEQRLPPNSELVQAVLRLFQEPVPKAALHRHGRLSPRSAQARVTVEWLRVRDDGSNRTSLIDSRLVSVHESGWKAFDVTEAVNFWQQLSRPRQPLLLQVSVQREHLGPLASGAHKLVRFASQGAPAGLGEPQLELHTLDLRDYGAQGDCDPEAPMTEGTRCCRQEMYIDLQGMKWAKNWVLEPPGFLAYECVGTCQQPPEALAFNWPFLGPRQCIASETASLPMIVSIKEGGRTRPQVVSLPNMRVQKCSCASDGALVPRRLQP

[14] = biological target: Calmodulin-1 (Homo sapiens) (UniProt P0DP23); experiment: CALM1 binders on microarrays, EGTA buffer, profiling panel, biochemical, small-molecule microarray, Cy5-labelled CALM1 (AID 1111); conditions: Cy5-CALM1 binding fluorescence, higher = more signal;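 further: labelled calmodulin applied in Tris saline Tween buffer holding calcium plus EGTA and DTT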
[15] = biological target: Calmodulin-1 (Homo sapiens) (UniProt P0DP23); experiment: calcium-bound CALM1 binders on microarrays, profiling panel, artefact control for SMM control-protein annotation, biochemical, small-molecule microarray, Cy5-labelled CALM1, plus calcium (AID 1112); conditions: Cy5-CALM1 binding fluorescence, higher = more signal;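 further: score merges spot fluorescence with signal to noise from triplicate slides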
[16] = small-molecule microarray binders of probe aWnt5a, primary screen, biochemical, biotinylated probe, 635/667 nm fluorescence (AID 1113); conditions: higher = more signal;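 further: score merges 667 nm fluorescence intensity with signal-to-noise per printed feature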
[17] = small-molecule microarray binders of probe aShh, primary screen, biochemical, biotinylated probe, 635/667 nm fluorescence (AID 1114); conditions: higher = more signal;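 further: probe is biotin-labelled aShh protein from a stem cell growth factor screen; measures binding of labelled protein to compounds printed on the slide; score merges feature fluorescence at 667 nm with signal-to-noise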
[18] = small-molecule microarray binders of probe aNog, primary screen, biochemical, biotinylated probe, 635/667 nm fluorescence (AID 1115); conditions: higher = more signal;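 further: probe is biotinylated aNog protein used at 0.15 µg/mL for 1 h at 4 C; z-score combines 667 nm fluorescence of each spot with its signal to noise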
[19] = biological target: Torsin-1A-interacting protein 1 (Homo sapiens) (UniProt Q5JTV8); experiment: LAP1 binders from COS7 cell lysate, primary screen, small-molecule microarray, 635/667 nm fluorescence (AID 1116); conditions: COS7-hLAP1 lysate binding, 635 nm fluorescence, higher = more signal
Torsin-1A-interacting protein 1 (Homo sapiens), sequence (Q5JTV8 whole entry, looked up): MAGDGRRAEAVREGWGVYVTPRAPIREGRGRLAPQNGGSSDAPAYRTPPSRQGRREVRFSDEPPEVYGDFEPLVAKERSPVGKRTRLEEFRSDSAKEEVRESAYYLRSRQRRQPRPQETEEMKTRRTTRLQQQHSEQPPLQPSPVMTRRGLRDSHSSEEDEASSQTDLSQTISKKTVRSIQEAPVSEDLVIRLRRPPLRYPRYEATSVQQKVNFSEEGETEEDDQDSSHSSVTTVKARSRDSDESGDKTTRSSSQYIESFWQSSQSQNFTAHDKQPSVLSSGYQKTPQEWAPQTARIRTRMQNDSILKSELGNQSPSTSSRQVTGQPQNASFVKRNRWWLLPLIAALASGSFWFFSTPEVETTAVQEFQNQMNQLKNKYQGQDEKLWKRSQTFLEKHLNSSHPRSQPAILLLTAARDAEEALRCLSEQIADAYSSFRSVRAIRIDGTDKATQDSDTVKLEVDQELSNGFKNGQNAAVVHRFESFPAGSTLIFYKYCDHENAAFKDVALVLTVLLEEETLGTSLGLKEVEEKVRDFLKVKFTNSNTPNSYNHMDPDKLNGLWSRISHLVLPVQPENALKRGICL

[20] = biological target: Alpha-bungarotoxin (Bungarus multicinctus) (UniProt P60615); experiment: alpha-bungarotoxin binders on microarray, profiling panel, artefact control for SMM control protein annotation, biochemical, small-molecule microarray, Alexa647 label, 635/667 nm fluorescence (AID 1117); conditions: alpha-BTX-A647 binding fluorescence, higher = more signal
Alpha-bungarotoxin (Bungarus multicinctus), sequence (P60615 whole entry, looked up): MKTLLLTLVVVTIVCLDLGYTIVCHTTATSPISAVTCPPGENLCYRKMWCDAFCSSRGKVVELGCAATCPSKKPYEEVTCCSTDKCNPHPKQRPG

Structure (SMILES)	composite z-score [1]	composite z-score [2]	composite z-score [3]	z-score [4]	composite z-score [5]	composite z-score [6]	composite z-score [7]	composite z-score [8]	composite z-score [9]	composite z-score [10]	composite z-score [11]	z-score [12]	composite z-score [13]	composite z-score [14]	composite z-score [15]	composite z-score [16]	composite z-score [17]	composite z-score [18]	composite z-score [19]	composite z-score [20]
CC(CCN1CCCc2nc(C)c(C)cc21)=NO[C@H](C)c1cn([C@H](CO)Cc2ccccc2)nn1	0.721	-0.319	-0.395	0.407 (inactive)	0.59	0.605	0.596	0.761	0.935	1.11	1.01	-1.73	0.796	-0.276	-0.519	-0.0704	-0.16	0.029	0.613	-0.207
CCOC(=O)[C@H](Cc1ccccc1)NC(=O)CCC1CC(OC(=O)NCCc2ccc(F)cc2)CC2(CCCC(COC(=O)NCCOc3ccccc3)O2)O1 (stereo not given in full)	0.87	-0.119	-0.442	-0.421 (inactive)	0.979	1.28	0.597	1.31	1.05	-0.155	1.4	-1.05	0.701	0.483	-0.296	-0.0721	-0.0709	-0.28	0.306	0.472
CC(=O)OC[C@H]1O[C@H](CC=NOC(C)CN2CCCCc3nc(C)c(C)cc32)C=C[C@@H]1OC(C)=O (stereo not given in full)	1.14	-0.0799	-0.199	0.375 (inactive)	0.83	1.31	1.59	1.31	1.68	1.13	1.11	-0.339	1.08	-0.208	-0.745	0.0044	-0.179	0.0805	0.556	0.971
Cc1ccc2[nH]c3nc(CCCn4ccnc4-c4ccccc4)nnc3c2c1	0.663	-0.28	-0.0165	-0.128 (inactive)	0.632	1.22	0.32	1.31	0.869	-0.739	0.0596	-0.544	0.635	0.308	-1.02	-0.101	0.191	-0.344	0.666	0.335
COC(=O)[C@@H]1CC[C@H](C)[C@@H](c2ccc(C)cc2)N1C(=O)c1ccc(C=NOC[C@@H](O)[C@H]2O[C@@H]3OC(C)(C)O[C@@H]3[C@H]2O)cc1	0.402	0.0861	-0.357	0.569 (inactive)	0.696	0.479	0.54	0.543	0.595	0.101	1.15	-0.447	0.414	0.504	-0.12	-0.117	-0.0709	-0.168	0.555	0.776
CC(=O)OC[C@H]1O[C@H](CC=NO[C@@H](C)c2cc(-c3c(C)cc(C)cc3C)no2)C=C[C@@H]1OC(C)=O	-0.229	-0.341	0.0256	0.708 (inactive)	-0.151	-0.55	0.0164	-0.037	-0.0281	0.363	-0.0612	-0.83	-0.111	-0.176	0.0084	-0.208	-0.223	-0.135	-0.502	0.753
CC(C)=CCCC(C)=CCON=C1[C@H]2CCn3c(=O)n(-c4ccccc4)c(=O)n3[C@H]2[C@H](O)[C@@H]2O[C@H]12	1.05	-0.229	-0.55	1.77 (inactive)	0.726	1.26	0.752	1.25	0.912	0.722	1.35	-3.17	0.802	-0.198	-0.807	-0.154	-0.102	-0.061	0.458	0.514
CCOC(=O)[C@H](Cc1ccccc1)NC(=O)CCC1CC(OC(=O)NCc2ccc3c(c2)OCO3)CC2(CCCC(COC(=O)NCCCN3CCCC3=O)O2)O1 (stereo not given in full)	0.465	-0.505	-0.431	-0.199 (inactive)	0.573	0.852	0.494	0.645	0.543	0.312	1.35	-1.93	0.56	0.972	0.356	-0.0607	-0.229	-0.0604	0.799	0.426
C[C@H]1CC[C@H]2C(=O)OC(COc3ccc(C(C)(C)C)cc3)CN2[C@@H]1c1ccc(Br)cc1 (stereo not given in full)	0.528	-0.254	-0.242	-0.216 (inactive)	0.172	0.364	-0.128	0.58	-0.039	0.451	1.1	1.1	0.0037	0.464	0.14	-0.277	-0.0709	-0.111	0.0437	0.319
COc1ccc(COC(=O)NN=C2C[C@@H](O)[C@@H](O)[C@@H]3[C@@H]4C(=O)N(C[C@@H]5CCCO5)C(=O)[C@@H]4CC[C@@H]23)cc1	1.06	-0.288	-0.241	-0.00678 (inactive)	1.01	0.0003	-0.127	-0.139	0.0237	0.203	0.222	0.778	0.179	0.342	-0.636	-0.172	-0.0793	-0.0496	0.411	0.915
CCCNC(=O)OC[C@H]1O[C@H](CCON=C2c3cc(OC)ccc3O[C@H](c3cccc(OC)c3)[C@H]2O)C=C[C@@H]1Oc1ccc(OC)cc1	0.204	0.0079	-0.0136	-0.553 (inactive)	0.744	0.21	0.474	0.54	0.273	-0.479	0.523	-3.02	0.322	0.571	0.0967	-0.187	-0.0035	-0.239	1.28	1.2
COc1ccc(COC(=O)NN=C2C[C@@H](O)[C@@H](O)[C@@H]3[C@@H]4C(=O)N(C[C@@H]5CCCO5)C(=O)[C@@H]4CC[C@H]23)cc1	-0.321	1	1.26	0.0734 (inactive)	-0.494	-0.797	-0.211	-1	-0.746	0.229	-0.491	-0.186	-0.34	-0.325	0.237	0.0162	-0.138	-0.103	0.656	0.418

Source: PubChem BioAssay
